Laboratory results from PubChem BioAssay AID1948 (National Center for Advancing Translational Sciences (NCATS), 2009).
Out of some 110,000 compounds screened, about 20 (0.02%) were called active. Inconclusive results (about 2%) are left out. The call rests on the fitted dose curve; in most records, active means well fitted activation curve with a large enough effect; inconclusive means small, poorly fitted or top-dose-only effect; inactive means no such curve, though single readings can be large or run the other way. This excerpt belongs to a sample that is enriched for actives.

Experiment: qHTS Assay for Compounds that Induce Erasure of Genomic Imprints
Settings: mouse ES Peg3-LacZ reporter, beta-gal luminescence, 40 h; series mostly up to 10.9 µM
Text: qHTS Assay for Compounds that Induce Erasure of Genomic Imprints NIH Chemical Genomics Center [NCGC] NIH Molecular Libraries Screening Centers Network [MLSCN] Assay Submitter (PI): JEFFRIES, SEAN, NCGC, University of Cambridge NCGC Peg3 Imprinting Assay Overview Genomic imprinting is the epigenetic process whereby genes are expressed in a parent of origin fashion. […] Unlike some forms of epigenetic silencing that can be overcome by overexpression of transcription factors, genomic imprinting stably represses the expression of one allele despite potentially high levels of expression from the other allele. […] During mouse embryonic day 11.5 imprints are erased in PGCs so that sex specific imprints can be reestablished during gametogenesis. Embryonic germ (EG) cells can be derived from developing PGCs at embryonic day 11.5 and these cells often lack genomic imprints. […] Embryonic stem (ES) cells are a cell type similar to EG cells in phenotype and transcriptional profile, yet ES cells maintain genomic imprints. This similarity between ES and EG cells prompted us to use ES cells to look for factors which could induce imprint erasure. To investigate the stability of genomic imprinting, ES cells were derived from mice with an insertion of a LacZ-Neomycin reporter construct in the Peg3 locus. Peg3 is an imprinted locus where gene expression is restricted to the paternal allele. […] Using LacZ expression we are able to monitor the state of the Peg3 imprint. In order to dissect the mechanisms involved in imprint erasure using a forward chemical genetics approach we developed a cell based phenotype assay using an endogenous silence imprinted locus. This assay utilizes maternally inherited Peg3LacZ-Neo ES cells by monitoring the LacZ expression from the normally silent Peg3 allele. To facilitate screening, high-density feeder-free ES cell culture has been optimized so that ES cells can be grown in 1536 for over four days without feeding or washes. The assay uses a luminescence based read out for LacZ activity and is a homogenous assay optimal for HTS.
NCGC Peg3 Imprinting Assay Protocol Summary ES cell lines were derived from blastocysts taken from Peg3LacZ-Neo x129 matings. Lines were sexed and genotyped for the Peg3LacZ-Neo allele. Female cells carrying the reporter allele were used in this study. Cells were derived on a layer of mouse embryonic fibroblasts and passaged multiple times before switching to feeder free culture. Cells were maintained feeder free on gelatin coated dishes in DMEM/F12 media supplemented with 15% FBS, 2mM L-glutamine, 100 units/ml penicillin, 100ug/ml streptomycin, 0.1mM MEM nonessential amino acids, 1mM sodium pyruvate, 0.1% sodium bicarbonate, 0.1mM 2-Mercaptoethanol, and 400 units/ml leukemia inhibitory factor (LIF) at 37C with 5% CO2. The assay was performed in 1536-well format. A single luminescence read was taken at the end of the assay and the data was normalized by plate to internal negative controls. Maximum efficacy and AC50 values were calculated from dose-response data using the standard Hill equation. 1536 well plates were filled with 0.5ul of 0.1% gelatin per well, spun down and incubated for at least 30 min at 37C. The ES cells were then trypsini Peg3 1536-well assay protocol: (1)Plate 0.5ul/well 0.1% gelatin in white tissue culture treated 1536-well plates, spin and incubate at 37C for at least 30 min. (2)Add 5ul/well (300 cells) of ES cell suspension from freshly trypsinized cells and incubate at 37C, 5% CO2 for 40 hours. (3)Add 5ul/well of freshly prepared BetaGlo solution and incubate at room temperature for 5 minutes. (4)Read luminescence on the ViewLux plate reader. Keywords Genomic Imprinting, Germ Cells, Embryonic Stem Cell, DNA Methylation, Peg3, qHTS, NIH roadmap, NCGC

Potency, inactive:
CCN1CCc2nc3sc(C(=O)Nc4ccccc4OC(F)(F)F)c(N)c3cc2C1, COc1cc(C(=O)Nc2ccc(OCc3cc(=O)n4ccc(C)cc4n3)cc2)cc(OC)c1OC, CCC(=O)Nc1cccc(-c2nc3cc(C)ccc3o2)c1, COc1ccc(Cc2nc3ccc(C(=O)NCc4ccccc4C)cc3o2)cc1, COc1cc(NC(=O)CCNC(=O)Cn2ccc3ccccc3c2=O)cc(OC)c1OC, COc1ccc(OC)c(NC(=O)CSC2=Nc3ccccc3C3=NC(CC(=O)NCc4ccc(F)cc4)C(=O)N23)c1 (stereo unspecified), COc1ccc(OC)c(NC(=O)CN2CCCN(Cc3cc(C)ccc3C)S2(=O)=O)c1, CCc1cccc(NC(=O)CSc2nccn2C)c1, COc1ccc(Cn2cc(C(=O)c3ccc(C)cc3)c(=O)c3cc(OC)c(OC)cc32)cc1, Cc1nnc(C)n1-c1ccc(C(=O)Nc2cccc(Br)c2)cc1, COc1ccccc1CNCc1ccc(C(=O)O)s1, COc1ccc2c(c1)C=C(C(=O)NCc1cc(Br)ccc1OC)CO2, Cc1cc(C)cc(NC(=O)CCS(=O)(=O)c2cc3c4c(c2)CCN4C(=O)CC3)c1, Cc1ccc2nc(COc3ccccc3NC(=O)Nc3ccc(F)c(Cl)c3)cc(=O)n2c1, CCOC(=O)c1c(N)n(-c2cccc(C)c2C)c2nc3ccccc3nc12, Cc1c(Cl)cccc1NC(=O)C(=O)NCCc1csc2nc(-c3ccccc3F)nn12, CCc1ccc(NC(=O)c2cc3c(=O)n(Cc4cccnc4)ccc3nc2C)cc1, CCOc1ccccc1NC(=O)Cn1c(=O)n(-c2cccc(C)c2)c(=O)c2c1c1cc(OC)ccc1n2C, CCOc1cc(C2C(C(=O)OC)=C(C)NC3=C2C(=O)c2ccccc23)ccc1O (stereo unspecified), COc1ccc(-c2nc3ccccc3o2)cc1NC(=O)c1cc([N+](=O)[O-])ccc1N1CCOCC1, CC1CCC2(CC1)N=C(c1ccccc1)C(=O)N2CC(=O)Nc1ccc(F)c(Cl)c1 (stereo unspecified), CC1CCCCN1S(=O)(=O)c1ccc(F)c(C(=O)Nc2ccccc2C(F)(F)F)c1 (stereo unspecified), COc1ccc(Cl)cc1-n1c(CCC(=O)O)ccc1-c1ccc(C)cc1, CCCCCn1c(CCCNC(=O)c2ccccc2OC)nc2ccccc21, COc1cc(OC)cc(-c2nc3nc(C)c(CCC(=O)Nc4ccc(C)cc4)c(C)n3n2)c1, COc1ccc(CCn2cc3c(c2-c2ccc(Br)cc2)c(=O)n(C)c(=O)n3C)cc1OC, Cc1ccccc1NC(=O)Cn1c(=O)n(CC2CCC(C(=O)NCCc3ccccc3)CC2)c(=O)c2ccccc21 (stereo unspecified), Cn1c(=O)c2c(nc(SCC(=O)Nc3ccc(F)cc3)n2Cc2ccccc2)n(C)c1=O, CC(=O)OC1=C(C(C)=O)N(Cc2ccccc2)S(=O)(=O)c2ccccc21, O=C(C1CCC(Cn2c(=O)c3sccc3n(Cc3ccccc3F)c2=O)CC1)N1CCCCC1 (stereo unspecified), CCc1nn(CC(=O)N2CCN(c3ccc(Cl)cc3)CC2)c(=O)c2cc3occc3n12, COc1ccccc1CNC(=O)c1ccc(CS(=O)c2ccccc2Cl)o1 (stereo unspecified), CC(Sc1oc(-c2ccco2)nc1S(=O)(=O)c1ccc(Br)cc1)c1ccccc1 (stereo unspecified), O=C(Nc1c(C(=O)N2CCN(c3ccc(F)cc3)CC2)oc2ccccc12)c1ccco1, CCOc1ccc(NC(=O)c2cc(S(=O)(=O)N3CCCC3)c[nH]2)cc1, CCc1cnc2c(c1SCC(=O)N1CCC(C)CC1)c(=O)n(C)c(=O)n2C, CC(=O)Nc1cc(C(=O)NCc2ccc(F)cc2Cl)ccc1Sc1ccc(Cl)cc1, COc1ccc(Br)cc1C1CC(=O)Nc2c1c(C)nn2-c1nc(C)cc(C)n1 (stereo unspecified), Cc1c(C(=O)NCc2ccccc2Br)oc2ccc3c(c12)C(=O)CC(C)(C)O3, COC(=O)c1cnc(N2CCN(c3ccccc3OC)CC2)c2ccccc12, CCc1cc2c(cc3c(=O)n(CC(=O)N4CCN(c5cc(Cl)ccc5C)CC4)nc(CC)n32)s1, CCOc1ccc(CNC(=O)C2CCCN(c3nnc(C)c4c(C)n(-c5ccccc5)nc34)C2)cc1 (stereo unspecified), O=c1cc(COc2cccc(C(F)(F)F)c2)nc2sc3c(n12)CCCC3, CCOc1ccc(N(CC)S(=O)(=O)N2CCCC(C(=O)Nc3ccc(C(C)=O)cc3)C2)cc1 (stereo unspecified), CCc1nonc1NC(=O)c1oc2ccc(Cl)cc2c1C, Fc1ccccc1Oc1ncnc2c1oc1ccccc12, CC1CCN(S(=O)(=O)c2ccc3c(ccn3CCC(=O)NCc3ccc(N(C)C)cc3)c2)CC1, CCOc1ccc(OCC)c(NC(=O)c2c(C)nn(-c3ccccc3)c2-n2cccc2)c1, O=C(Nc1ccc2nc(SCCOc3ccccc3)sc2c1)c1ccco1, CCOc1ccc(C2C(=O)N(C3CCCCC3)CC(=O)N2CCC2=CCCCC2)cc1OC (stereo unspecified), COc1ccc(OC)c(CNC(=O)CN2C(=O)CCn3nc(-c4cn(C)c5ccccc45)cc32)c1, CCN1CCN(c2cc(C)c3cc(NC(=O)c4cc(Cl)ccc4OC)ccc3n2)CC1, COc1ccccc1CNS(=O)(=O)c1cc(Br)cc2c1N(C(C)=O)C(C)C2 (stereo unspecified), Cc1nn(-c2ccc(N3CCCCC3)nn2)c(C)c1CCC(=O)NCc1ccc(F)cc1, CCc1nn(CC(=O)NCC(C)c2ccccc2)c(=O)c2cc3occc3n12 (stereo unspecified), COc1ccc(CNC(=O)c2cc3c(=O)[nH]c4ccccc4c3s2)cc1, Cc1csc2nc(COC(=O)c3ccc(NC(=O)COc4ccccc4F)cc3)cc(=O)n12, CCOC(=O)N1CCC(NC(=O)c2cnn(-c3cccc(C)c3)c2C2CCN(C(=O)OC(C)(C)C)CC2)CC1, COc1ccc(S(=O)(=O)NCCSc2nnnn2-c2ccccc2)cc1, Cc1cc(Cl)ccc1OCC(=O)N(Cc1ccc(N(C)C)cc1)C1CCS(=O)(=O)C1 (stereo unspecified), CCCC(=O)Nc1ccc(NC(=O)c2sc3ccccc3c2Cl)cc1
